High-throughput results from PubChem.
bovine MsrA act: activates bovine MsrA enzyme; purified bovine MsrA, absorbance read-out; activation, % at 10.6 µM; hit rate 0.3% among 360,000; AID 602163; in the data active = activation above about 7.5%;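 also: 0% = vehicle and 100% = reference activator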
ZTA counter: ZTA (EBV) inhibition in EBNA-1 counter-screen. P03206. hit rate 0.15% among 320,000. ZTA-DNA binding, fluorescence polarization. inhibition, % at 11 µM; in the data active = inhibition above about 33%
Target sequence (P03206 whole entry, looked up): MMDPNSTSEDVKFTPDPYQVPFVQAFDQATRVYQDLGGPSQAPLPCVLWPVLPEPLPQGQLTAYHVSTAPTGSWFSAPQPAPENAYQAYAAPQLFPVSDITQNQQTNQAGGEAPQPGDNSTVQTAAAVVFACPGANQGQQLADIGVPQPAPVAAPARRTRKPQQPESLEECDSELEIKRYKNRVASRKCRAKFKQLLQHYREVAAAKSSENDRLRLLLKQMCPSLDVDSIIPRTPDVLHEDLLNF
MsrA inhibitor: inhibitors of bovine MsrA; AID 651718; purified bovine MsrA, absorbance read-out; hit rate 0.75% among 360,000; inhibition, % at 15.5 µM; in the data active = inhibition above about 4.5%;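 also: 0% = vehicle wells with enzyme and 100% = reference inhibitor wells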
PP1 counter: counter-screen for PP5 inhibitors: inhibitors of human PP1-alpha. hit rate 0.9% among 320,000. purified PP1alpha, OMFP fluorescence. inhibition, % at 6.7 µM. AID 2235. P62136;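 active = inhibition above the mean inhibition of all tested compounds plus 3 SD, computed separately for each screening campaign, cut at about 15% in these data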
PP5 inh: inhibitors of human protein phosphatase 5 (PP5) | P53041 | purified PP5c, OMFP substrate fluorescence | inhibition, % at 6.7 µM | hit rate 0.18% among 320,000;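 active = inhibition above the campaign's mean inhibition across all tested compounds plus 3 SD, cut at about 9.5% in these data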;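 also: 0% = DMSO only and 100% = 100 µM cantharidin control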
EBNA-1 inh: blocks EBNA-1 binding to DNA | AID 1950 | hit rate 0.34% among 300,000 | EBNA-1 DNA binding, fluorescence polarization | inhibition, % at 14.8 µM; in the data active = inhibition above about 28%
Numbers without * were called inactive; x = not tested or not shown; + = active, no number. Only some compounds are listed: those with a hit (about 2.3% of all), similar ones and a draw of the others.

SMILES	bovine MsrA act	ZTA counter	MsrA inhibitor	PP1 counter	PP5 inh	EBNA-1 inh
O=C(O)c1cc(N2C(=O)C3C4C=CC(C4)C3C2=O)ccc1N1CCOCC1 (stereo unspecified)	-2	-27	1	-2	0	-1
CCN(CC)CCCN=Cc1c(O)n(-c2ccccc2C)c(=O)c2ccccc12	-3	-3	2	-1	-1	4
C/C(CC(=O)Nc1ccc(OCc2ccccc2)cc1)=N\NC(=O)C(=O)Nc1ccccc1C	-1	1	1	16*	0	-6
CC(=O)Nc1ccc(NC(=S)NC(=O)/C=C/c2ccc(Cl)cc2)cc1	-1	1	-1	-1	0	0
O=C(Nc1ccccc1C(F)(F)F)c1cc(-c2ccccc2O)on1	-4	6	1	16*	1	-12
O=C(/C=C/c1ccc(OCCCF)cc1)Nc1ccnc(-c2ccncc2)n1	0	14	0	16*	3	-2
Cc1cccc(NC(=O)c2sc3nc(N)c(C#N)cc3c2N)c1	-8	5	4.6*	-2	3	-15
COc1ccc(CC(=O)Nc2ccc(-c3nc4cc(C)ccc4o3)c(O)c2)cc1OC	-4	14	2	16*	2	5
CC(C)C[C@@H](CN1CCC[C@@H]1CN1C(=S)NC[C@@H]1Cc1ccc(O)cc1)N1C[C@H](Cc2ccc(O)cc2)N(CC2CCCCC2)C1=S	-3	x	0	x	x	x
COc1ccc(/C=N/NC(=O)c2ccc(NC(=O)c3cccc([N+](=O)[O-])c3)cc2)c(C(=O)O)c1OC	-14	4	4.6*	8	3	-4
CCN(CC)c1ccc(N=Cc2cc(Br)ccc2O)cc1	-9	184*	-1	5	1	126*
Cc1csc(NC(=O)/C=C/c2ccc3c(c2)OCO3)n1	-9	-11	4.6*	-2	0	3
Cc1cc(O)c(C=O)c2c1C(=O)Oc1c(CO)c(O)c3c(c1O2)C(O)OC3=O (stereo unspecified)	-17	97*	x	36*	2	23
c1cncc(N=c2scc(-c3cccc4ccccc34)n2CCCn2ccnc2)c1	-2	-10	2	16*	2	3
COc1c(Br)cc(Br)cc1/C=N/NC(=O)c1cccnc1	-1	x	0	x	x	x
Cc1ccc(C(=O)NCCNC(=O)c2ccccn2)cc1	-1	-3	0	-3	0	-9
CCN(CC)S(=O)(=O)c1cccc(C(=O)N[C@H](C(=O)Nc2nc3ccc(F)cc3s2)C(C)C)c1	0	8	1	9	3	-2
CCOc1ccc(C(=O)c2nc3c(n2O)CCCC3)cc1	-12	1	5.0*	2	0	-11
O=C1N/C(=N/N=C/c2ccco2)SC1Cc1ccccc1 (stereo unspecified)	-4	9	4.6*	3	1	-1
Nc1[nH]c(C(=O)c2ccccc2)c(-c2ccc3ccccc3c2)c1C(=O)NCc1ccc(F)cc1	x	x	0	x	x	x
CC(C)(C)C1CCc2nc(NC(=O)Cc3cn4ccsc4n3)sc2C1 (stereo unspecified)	-1	0	1	16*	6	1
COc1ccc(/C=N/N=C/c2ccc(OC)c(O)c2)cc1O	-5	-10	7.1*	-1	2	-2
Cc1c(N2C(=O)/C(=C\c3ccc(N(C)C)cc3)N(C)C2=S)c(=O)n(-c2ccccc2)n1C	-5	-8	0	16*	8	-4
CCCOc1ccc(OCCn2nc(C(=O)O)c3ccccc3c2=O)cc1	-7	-14	0	7	5	-7
Cc1ccc(S(=O)(=O)/N=C(\N)Nc2nc(C)c3cc(C)ccc3n2)cc1	1	11	0	1	0	11
SMILES	bovine MsrA act	ZTA counter	MsrA inhibitor	PP1 counter	PP5 inh	EBNA-1 inh
O=C1/C(=C/c2ccc(F)cc2)SC(=S)N1CC(=O)N1CCCCC1c1cccnc1 (stereo unspecified)	-10	-2	2	16*	1	3
CCN1/C(=C/C=C/C=C/c2sc3ccccc3[n+]2CC)Sc2ccccc21	x	x	x	47*	5	x
Cc1cc(N/N=C/c2cccc(Cl)c2)nc(NCc2ccccc2)n1	-2	-4	1	15*	2	-1
COC(=O)c1ccccc1S(=O)(=O)NNC(=O)c1nn(C)c(=O)c2ccccc12	-2	x	1	x	x	x
CCC(/C=C1\Sc2ccc(OC)cc2N1CC)=C\c1sc2ccc(OC)cc2[n+]1CCCS(=O)(=O)[O-]	-1	104*	1	1	6	56*
CCN1CCN(CCCNC(=O)c2ccc(NC(=O)C3=C(C)OCCS3)cc2)CC1	-5	-6	1	-4	1	2
CCCCC(=O)NC(c1ccccc1OC)c1ccc2cccnc2c1O (stereo unspecified)	-9	-7	1	15*	4	-9
